Experimental data: paper PMC5540273 (PLoS ONE, 2017)

Experiments:
Conditions in all cases: concentration: 1 μM, replicates: in singlicate; n = 1
PKN1 = tested on: PKN1
PKN2 = tested on: PKN2
PLK1 = tested on: PLK1
PLK2 = tested on: PLK2
PLK3 = tested on: PLK3
PLK4 = tested on: PLK4
PRKCD = tested on: PRKCD
PRKCE = tested on: PRKCE
PRKCH = tested on: PRKCH
PRKCI = tested on: PRKCI
PRKCQ = tested on: PRKCQ
PRKD1 = tested on: PRKD1
PRKD2 = tested on: PRKD2
PRKD3 = tested on: PRKD3
PRKG1 = tested on: PRKG1
PRKG2 = tested on: PRKG2
PRKR = tested on: T1, PRKR
T1 construct: gene EIF2AK2

PRKX = tested on: PRKX
PRP4 = tested on: PRP4
PYK2 = tested on: T2, PYK2
T2 construct: gene PTK2B
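Note: KINOMEscan kinase panel screen.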

Nc1nc(-c2nccs2)c(-c2ccnc3ccccc23)s1 [GW693542]
%Inh (PKN1): 6%
%Inh (PKN2): 2%
%Inh (PLK1): 0%
%Inh (PLK2): 0%
%Inh (PLK3): 0%
%Inh (PLK4): 0%
%Inh (PRKCD): 1%
%Inh (PRKCE): 8%
%Inh (PRKCH): 16%
%Inh (PRKCI): 30%
%Inh (PRKCQ): 39%
%Inh (PRKD1): 42%
%Inh (PRKD2): 14%
%Inh (PRKD3): 12%
%Inh (PRKG1): 8%
%Inh (PRKG2): 0%
%Inh (PRKR): 0%
%Inh (PRKX): 10%
%Inh (PRP4): 20%
%Inh (PYK2): 16%

COC(=O)c1c(-c2ccccc2)c2cc(OC)ccc2c(=O)n1Cc1ccccc1
%Inh (PKN1): 4%
%Inh (PKN2): 0%
%Inh (PLK1): 0%
%Inh (PLK2): 25%
%Inh (PLK3): 20%
%Inh (PLK4): 19%
%Inh (PRKCD): 19%
%Inh (PRKCE): 12%
%Inh (PRKCH): 9%
%Inh (PRKCI): 0%
%Inh (PRKCQ): 15%
%Inh (PRKD1): 0%
%Inh (PRKD2): 16%
%Inh (PRKD3): 0%
%Inh (PRKG1): 0%
%Inh (PRKG2): 2%
%Inh (PRKR): 4%
%Inh (PRKX): 4%
%Inh (PRP4): 7%
%Inh (PYK2): 6%

CC1=C(C(=O)Nc2cc3cn[nH]c3cc2F)C(c2ccc(C(F)(F)F)cc2)CC(=O)N1 (stereo not drawn) [GSK429286]
%Inh (PKN1): 56%
%Inh (PKN2): 0%
%Inh (PLK1): 0%
%Inh (PLK2): 0%
%Inh (PLK3): 0%
%Inh (PLK4): 0%
%Inh (PRKCD): 0%
%Inh (PRKCE): 0%
%Inh (PRKCH): 0%
%Inh (PRKCI): 19%
%Inh (PRKCQ): 28%
%Inh (PRKD1): 22%
%Inh (PRKD2): 4%
%Inh (PRKD3): 0%
%Inh (PRKG1): 30%
%Inh (PRKG2): 0%
%Inh (PRKR): 0%
%Inh (PRKX): 87%
%Inh (PRP4): 7%
%Inh (PYK2): 10%

Cn1cncc1-c1ccc2ncnc(Nc3ccc(OCc4ccccc4)cc3)c2c1 [GW320571]
%Inh (PKN1): 1%
%Inh (PKN2): 0%
%Inh (PLK1): 9%
%Inh (PLK2): 0%
%Inh (PLK3): 0%
%Inh (PLK4): 0%
%Inh (PRKCD): 0%
%Inh (PRKCE): 14%
%Inh (PRKCH): 14%
%Inh (PRKCI): 32%
%Inh (PRKCQ): 16%
%Inh (PRKD1): 26%
%Inh (PRKD2): 5%
%Inh (PRKD3): 15%
%Inh (PRKG1): 26%
%Inh (PRKG2): 0%
%Inh (PRKR): 0%
%Inh (PRKX): 4%
%Inh (PRP4): 0%
%Inh (PYK2): 34%

COc1ccccc1-c1ccc2c(NC(=O)C3CC3)n[nH]c2n1 [SB-711239]
%Inh (PKN1): 12%
%Inh (PKN2): 2%
%Inh (PLK1): 10%
%Inh (PLK2): 0%
%Inh (PLK3): 0%
%Inh (PLK4): 0%
%Inh (PRKCD): 0%
%Inh (PRKCE): 3%
%Inh (PRKCH): 27%
%Inh (PRKCI): 0%
%Inh (PRKCQ): 9%
%Inh (PRKD1): 0%
%Inh (PRKD2): 11%
%Inh (PRKD3): 30%
%Inh (PRKG1): 27%
%Inh (PRKG2): 22%
%Inh (PRKR): 7%
%Inh (PRKX): 25%
%Inh (PRP4): 53%
%Inh (PYK2): 0%

Fc1cc(Cl)ccc1Nc1ccnc2cc(I)ccc12 [GW551191]
%Inh (PKN1): 17%
%Inh (PKN2): 0%
%Inh (PLK1): 0%
%Inh (PLK2): 0%
%Inh (PLK3): 0%
%Inh (PLK4): 1%
%Inh (PRKCD): 0%
%Inh (PRKCE): 10%
%Inh (PRKCH): 2%
%Inh (PRKCI): 16%
%Inh (PRKCQ): 18%
%Inh (PRKD1): 1%
%Inh (PRKD2): 0%
%Inh (PRKD3): 0%
%Inh (PRKG1): 5%
%Inh (PRKG2): 0%
%Inh (PRKR): 0%
%Inh (PRKX): 0%
%Inh (PRP4): 13%
%Inh (PYK2): 1%

CCn1c(-c2ccccn2)nc2cnccc21 [SB-736398]
%Inh (PKN1): 0%
%Inh (PKN2): 11%
%Inh (PLK1): 0%
%Inh (PLK2): 0%
%Inh (PLK3): 0%
%Inh (PLK4): 0%
%Inh (PRKCD): 0%
%Inh (PRKCE): 10%
%Inh (PRKCH): 0%
%Inh (PRKCI): 30%
%Inh (PRKCQ): 14%
%Inh (PRKD1): 0%
%Inh (PRKD2): 0%
%Inh (PRKD3): 1%
%Inh (PRKG1): 0%
%Inh (PRKG2): 3%
%Inh (PRKR): 0%
%Inh (PRKX): 100%
%Inh (PRP4): 46%
%Inh (PYK2): 9%

O=C(Nc1ccc2c(c1)OCO2)NC1CCN(c2ccnc(Nc3ccc(F)cc3)n2)C1 (stereo not drawn) [GSK1379724]
%Inh (PKN1): 4%
%Inh (PKN2): 0%
%Inh (PLK1): 0%
%Inh (PLK2): 0%
%Inh (PLK3): 0%
%Inh (PLK4): 0%
%Inh (PRKCD): 0%
%Inh (PRKCE): 7%
%Inh (PRKCH): 0%
%Inh (PRKCI): 0%
%Inh (PRKCQ): 0%
%Inh (PRKD1): 16%
%Inh (PRKD2): 5%
%Inh (PRKD3): 0%
%Inh (PRKG1): 0%
%Inh (PRKG2): 0%
%Inh (PRKR): 0%
%Inh (PRKX): 0%
%Inh (PRP4): 17%
%Inh (PYK2): 0%

Cc1ccc(-c2cc(-c3c[nH]nc3-c3ccccn3)ccn2)cc1 [GW684088]
%Inh (PKN1): 0%
%Inh (PKN2): 0%
%Inh (PLK1): 0%
%Inh (PLK2): 0%
%Inh (PLK3): 0%
%Inh (PLK4): 0%
%Inh (PRKCD): 0%
%Inh (PRKCE): 16%
%Inh (PRKCH): 0%
%Inh (PRKCI): 12%
%Inh (PRKCQ): 1%
%Inh (PRKD1): 68%
%Inh (PRKD2): 62%
%Inh (PRKD3): 69%
%Inh (PRKG1): 0%
%Inh (PRKG2): 16%
%Inh (PRKR): 24%
%Inh (PRKX): 21%
%Inh (PRP4): 27%
%Inh (PYK2): 16%
